For 5 compounds, potency estimated from few doses results are on record in PMC11062922 (Nature Chemical Biology, 2023).

Like-named read-outs stand apart in the source and are kept apart here.

The subject of one test is AAK1. Also noted: species or system human, MV4-11 + K-562 + COLO205 + SK-N-BE2 + OVCAR-8. To be noted: read-out: apparent Kd, n = 1.
The test system of a further test is BMP2K. Also noted: species or system human, MV4-11 + K-562 + COLO205 + SK-N-BE2 + OVCAR-8. To be noted: read-out: apparent Kd, n = 1.
The test system of a further test is CLK1. Also noted: species or system human, MV4-11 + K-562 + COLO205 + SK-N-BE2 + OVCAR-8. Conditions: read-out: apparent Kd, n = 1.
Another test relates to CLK4. Also noted: species or system human, MV4-11 + K-562 + COLO205 + SK-N-BE2 + OVCAR-8. Conditions: read-out: apparent Kd, compound concentrations: 100 nM and 1000 nM (sheet 'Samples'), n = 1.
The test system of the next test is CSNK2A1;CSNK2A3. Also noted: species or system human, MV4-11 + K-562 + COLO205 + SK-N-BE2 + OVCAR-8. To be noted: read-out: apparent Kd, n = 1.
For a further test, the system named is CSNK2A2. Also noted: species or system human, MV4-11 + K-562 + COLO205 + SK-N-BE2 + OVCAR-8. Conditions: read-out: apparent Kd, n = 1.
In another test the test system is FLT3. Also noted: species or system human, MV4-11 + K-562 + COLO205 + SK-N-BE2 + OVCAR-8. To be noted: read-out: apparent Kd; compound concentrations: 100 nM and 1000 nM (sheet 'Samples'), CATDS: 4.9574860121956603E-2; n = 1.
A further test concerns FLT4. Also noted: species or system human, MV4-11 + K-562 + COLO205 + SK-N-BE2 + OVCAR-8. Conditions: read-out: apparent Kd, n = 1.
For the next test, the system named is GAK. Also noted: species or system human, MV4-11 + K-562 + COLO205 + SK-N-BE2 + OVCAR-8. Conditions: read-out: apparent Kd, n = 1.
The subject of another test is GSK3A. Also noted: species or system human, MV4-11 + K-562 + COLO205 + SK-N-BE2 + OVCAR-8. Conditions: read-out: apparent Kd, n = 1.
The next test has as its system GSK3B. Also noted: species or system human, MV4-11 + K-562 + COLO205 + SK-N-BE2 + OVCAR-8. To be noted: read-out: apparent Kd, n = 1.
For a further test, the system named is MELK. Also noted: species or system human, MV4-11 + K-562 + COLO205 + SK-N-BE2 + OVCAR-8. Conditions: read-out: apparent Kd; compound concentrations: 100 nM and 1000 nM (sheet 'Samples'), CATDS: 1.9967026123172499E-2; n = 1.
For a further test, the system named is NUAK1. Also noted: species or system human, MV4-11 + K-562 + COLO205 + SK-N-BE2 + OVCAR-8. To be noted: read-out: apparent Kd; compound concentrations: 100 nM and 1000 nM (sheet 'Samples'), CATDS: 4.1010981116741001E-2; n = 1.
In a further test the test system is PAK4. Also noted: species or system human, MV4-11 + K-562 + COLO205 + SK-N-BE2 + OVCAR-8. To be noted: read-out: apparent Kd, n = 1.
The test system of another test is PKN1. Also noted: species or system human, MV4-11 + K-562 + COLO205 + SK-N-BE2 + OVCAR-8. Conditions: read-out: apparent Kd; compound concentrations: 100 nM and 1000 nM (sheet 'Samples'), CATDS: 1.1966323436805501E-2; n = 1.
The target of a further test is Q6ZSR9 (human, UniProt Q6ZSR9). Also noted: species or system MV4-11 + K-562 + COLO205 + SK-N-BE2 + OVCAR-8. Conditions: read-out: apparent Kd, n = 1.
Sequence of Q6ZSR9 (Q6ZSR9 whole entry, looked up): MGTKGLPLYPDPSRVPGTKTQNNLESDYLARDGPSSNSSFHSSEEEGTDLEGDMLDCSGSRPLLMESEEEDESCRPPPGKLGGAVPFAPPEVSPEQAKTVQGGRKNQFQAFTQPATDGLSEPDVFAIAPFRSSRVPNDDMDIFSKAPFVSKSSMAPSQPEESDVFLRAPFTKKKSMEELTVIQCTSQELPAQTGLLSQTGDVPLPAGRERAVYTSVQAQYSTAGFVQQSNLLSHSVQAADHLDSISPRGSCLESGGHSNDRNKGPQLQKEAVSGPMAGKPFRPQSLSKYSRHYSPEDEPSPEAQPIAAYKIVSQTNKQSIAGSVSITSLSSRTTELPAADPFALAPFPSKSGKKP
In another test the test system is RET. Also noted: species or system human, MV4-11 + K-562 + COLO205 + SK-N-BE2 + OVCAR-8. To be noted: read-out: apparent Kd, n = 1.
For the next test, the system named is SIK2. Also noted: species or system human, MV4-11 + K-562 + COLO205 + SK-N-BE2 + OVCAR-8. To be noted: read-out: apparent Kd, n = 1.
The subject of a further test is PKN3. Also noted: species or system human, MV4-11 + K-562 + COLO205 + SK-N-BE2 + OVCAR-8. To be noted: read-out: apparent Kd; compound concentrations:100 nM and 1000 nM (sheet 'Samples'); n = 1.
Setting [1] is: compound concentrations:100 nM and 1000 nM (sheet 'Samples').

Consider `COc1cc[nH]c1/C=C1\C(=O)Nc2ccc(F)c(C#CC3(O)CCNCC3)c21.Cl` [RO0282986-001], for which the potency estimated from few doses was 0.0517 µM in the test on AAK1 (compound concentrations: 100 nM and 1000 nM (sheet 'Samples'), CATDS: 4.4387438114571E-2); 0.0178 µM in the test with BMP2K (compound concentrations: 100 nM and 1000 nM (sheet 'Samples'), CATDS: 9.1500909624849303E-2); 1.16 µM with CLK1 (compound concentrations: 100 nM and 1000 nM (sheet 'Samples'), CATDS: 1.0356916336546E-2); 0.634 µM with CLK4 (CATDS: 1.25074250244867E-2); 0.45 µM with CSNK2A1;CSNK2A3 (compound concentrations: 100 nM and 1000 nM (sheet 'Samples'), CATDS: 1.42353528510114E-2); 0.173 µM in the test on CSNK2A2 (compound concentrations: 100 nM and 1000 nM (sheet 'Samples'), CATDS: 2.2066768869253801E-2). Also, the potency estimated from few doses with FLT3 was 0.0436 µM; in the test on FLT4 (compound concentrations: 100 nM and 1000 nM (sheet 'Samples'), CATDS: 1.2160517778916E-2) it was 0.687 µM; in the test with GAK (compound concentrations: 100 nM and 1000 nM (sheet 'Samples'), CATDS: 1.5691521545656201E-2) it was 0.356 µM; in the test with GSK3A (compound concentrations: 100 nM and 1000 nM (sheet 'Samples'), CATDS: 1.8964305572366599E-2) it was 0.235 µM; in the test on GSK3B (compound concentrations: 100 nM and 1000 nM (sheet 'Samples'), CATDS: 1.5746210655388199E-2), 0.353 µM; in the test on MELK it was 0.211 µM. Moreover, the potency estimated from few doses in the test on NUAK1 is 0.0586 µM; in the test with PAK4 (compound concentrations: 100 nM and 1000 nM (sheet 'Samples'), CATDS: 2.1447100630881601E-2), 0.183 µM; with PKN1, 0.72 µM; with Q6ZSR9 (compound concentrations: 100 nM and 1000 nM (sheet 'Samples'), CATDS: 3.8240338432775099E-2), 0.0656 µM; with RET (compound concentrations: 100 nM and 1000 nM (sheet 'Samples'), CATDS: 4.4247015083228598E-2) it was 0.052 µM; in the test on SIK2 (compound concentrations: 100 nM and 1000 nM (sheet 'Samples'), CATDS: 1.2903831315266401E-2), 0.581 µM.

With `CC(=O)N[C@@H](Cc1ccc(OP(=O)(O)O)cc1)C(=O)N[C@H]1CCC(=O)N2CCC[C@@H](C(=O)NCc3ccc(Cl)cc3)N2C1=O` [RO0325308-000], the potency estimated from few doses with AAK1 (setting [1]) was 0.737 µM; with BMP2K (setting [1]), 1.48 µM; in the test on CLK1 (setting [1]), 0.0604 µM; in the test with CSNK2A1;CSNK2A3 (setting [1]), 1.43 µM; in the test on CSNK2A2 (setting [1]), 1.78 µM; in the test on FLT4 (setting [1]) it was 0.0284 µM. The potency estimated from few doses in the test on GAK (setting [1]) is 0.0594 µM; with GSK3A (setting [1]) it was 0.059 µM; with GSK3B (setting [1]), 0.0607 µM; with PAK4 (setting [1]), 1.17 µM; in the test on PKN3 it was 0.152 µM; in the test with Q6ZSR9 (setting [1]), 1.03 µM. Also, the potency estimated from few doses in the test on RET (setting [1]) was 0.876 µM; with SIK2 (setting [1]), 0.943 µM.

In the case of `Cc1n[nH]c2cc(Nc3ccnc(Nc4cccc(CN5CCOCC5)c4)n3)ccc12` [GW682569X], the potency estimated from few doses was 0.729 µM in the test with AAK1 (compound concentrations: 100 nM and 1000 nM (sheet 'Samples'), CATDS: 0.12351757147220301); 1.25 µM in the test with BMP2K (compound concentrations: 100 nM and 1000 nM (sheet 'Samples'), CATDS: 0.100079515212571); 0.981 µM with Q6ZSR9 (compound concentrations: 100 nM and 1000 nM (sheet 'Samples'), CATDS: 0.10935758268406801).

Regarding `FC(F)(F)c1ccc(-c2ncn(CCCN3CCOCC3)c2-c2ccncc2)cc1` [SB-217780], in the test with AAK1 (compound concentrations: 100 nM and 1000 nM (sheet 'Samples'), CATDS: 0.194449602003399), the potency estimated from few doses was 1.89 µM.

As to `O=C1N=C(NCc2cccs2)O/C1=C\c1ccc2ncccc2c1` [RO4624208-000], the potency estimated from few doses in the test with AAK1 (compound concentrations: 100 nM and 1000 nM (sheet 'Samples'), CATDS: 0.10731748351682301) is 0.135 µM; in the test on BMP2K (compound concentrations: 100 nM and 1000 nM (sheet 'Samples'), CATDS: 4.6084247955460698E-2) it was 1.92 µM; with CLK1 (compound concentrations: 100 nM and 1000 nM (sheet 'Samples'), CATDS: 0.227495449578137) it was 0.0237 µM; in the test on CLK4 (CATDS: 0.59916054369274396) it was 0.00427 µM; in the test with CSNK2A1;CSNK2A3 (compound concentrations: 100 nM and 1000 nM (sheet 'Samples'), CATDS: 6.2614032961525998E-2), 0.629 µM; in the test on CSNK2A2 (compound concentrations: 100 nM and 1000 nM (sheet 'Samples'), CATDS: 6.3902524713508005E-2) it was 0.59 µM. For the same compound, in the test with Q6ZSR9 (compound concentrations: 100 nM and 1000 nM (sheet 'Samples'), CATDS: 0.11947964791327), the potency estimated from few doses was 0.103 µM.
